Compound activity as filed in PubChem.
Shown are actives, neighbours in structure and some others; about 1.5% of the full set was active somewhere.
TLR9-MyD88 inh = blocks human TLR9 binding to MyD88 | hit rate 0.21% among 340,000 | Q9NR96+Q99836 | inhibition, % at 4.98 µM | CHO BLA complementation TLR9-MyD88, CCF4 FRET ratio | AID 504734;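 active means inhibition above the mean over all tested compounds plus 3 SD, cut at about 21% in these data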;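 further: 0% = DMSO only wells and 100% = clavulanate BLA inhibitor control wells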
NOD2-RIPK2 inh = NOD2-RIPK2 protein interaction inhibition | AID 624267 | inhibition, % at 4.98 µM | CHO BLA complementation NOD2-RIPK2, CCF4 ratio | hit rate 0.38% among 360,000 | O43353; in the data active means inhibition above about 21%;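 further: 0% = vehicle only and 100% = reference blocker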
TLR4-MyD88 BLA = blocks binding of human TLR4 to MyD88 | O00206+Q99836 | HeLa CL3-4 TLR4/MyD88 BLA complementation, FRET ratio | inhibition, % at 8.4 µM | hit rate 0.18% among 200,000; in the data active means inhibition above about 25%;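 further: 0% = vehicle and 100% = reference inhibitor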
Target sequence (O00206 whole entry, looked up): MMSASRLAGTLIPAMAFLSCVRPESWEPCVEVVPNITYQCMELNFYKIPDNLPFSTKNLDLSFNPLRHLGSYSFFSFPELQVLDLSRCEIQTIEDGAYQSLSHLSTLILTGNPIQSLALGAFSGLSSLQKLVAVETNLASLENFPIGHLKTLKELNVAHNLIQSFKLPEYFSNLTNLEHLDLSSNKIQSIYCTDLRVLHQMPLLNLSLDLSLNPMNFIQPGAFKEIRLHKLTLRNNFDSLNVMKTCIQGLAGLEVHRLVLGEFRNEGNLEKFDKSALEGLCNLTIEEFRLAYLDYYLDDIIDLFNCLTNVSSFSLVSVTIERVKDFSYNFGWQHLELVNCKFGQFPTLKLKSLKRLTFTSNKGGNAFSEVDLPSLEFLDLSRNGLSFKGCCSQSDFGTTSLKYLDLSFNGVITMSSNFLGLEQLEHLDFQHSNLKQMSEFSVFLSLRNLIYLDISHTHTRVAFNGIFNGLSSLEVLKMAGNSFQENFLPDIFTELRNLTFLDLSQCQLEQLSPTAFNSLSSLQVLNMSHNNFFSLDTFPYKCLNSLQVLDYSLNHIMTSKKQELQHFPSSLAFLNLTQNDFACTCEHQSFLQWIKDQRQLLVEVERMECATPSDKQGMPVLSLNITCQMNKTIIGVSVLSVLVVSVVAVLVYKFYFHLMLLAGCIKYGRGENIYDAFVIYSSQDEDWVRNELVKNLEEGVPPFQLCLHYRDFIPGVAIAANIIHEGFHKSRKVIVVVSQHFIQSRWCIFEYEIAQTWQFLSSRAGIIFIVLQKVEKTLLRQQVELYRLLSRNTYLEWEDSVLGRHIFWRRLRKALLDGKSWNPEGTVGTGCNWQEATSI
Target sequence (Q99836 whole entry, looked up): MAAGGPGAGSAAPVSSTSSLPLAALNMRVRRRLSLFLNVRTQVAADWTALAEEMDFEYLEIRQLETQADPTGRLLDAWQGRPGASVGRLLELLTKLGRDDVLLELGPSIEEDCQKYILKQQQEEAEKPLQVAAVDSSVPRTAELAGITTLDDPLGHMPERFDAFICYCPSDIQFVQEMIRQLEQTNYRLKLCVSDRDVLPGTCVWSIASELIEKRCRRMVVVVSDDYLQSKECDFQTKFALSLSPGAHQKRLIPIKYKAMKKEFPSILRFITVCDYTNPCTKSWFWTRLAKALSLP
Myeloid diff MLP = compounds promoting myeloid differentiation; calls only at 10 µM; hit rate 1% among 360,000; ER-HoxA9 myeloid progenitors, lysozyme-GFP differentiation, flow cytometry;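 active means normalized GFP-positive differentiation at or above the plate's own cutoff, the solvent-only control mean plus 3 SD; inconclusive means no clear call, values can overlap the other calls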;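 further: cells exposed to compound for four days before flow analysis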
TLR4-MyD88 conf = confirmation of human TLR4-MyD88 binding inhibitors; shares compounds with TLR4-MyD88 BLA; HeLa CL3-4 BLA complementation, CCF4 FRET ratio; inhibition, % at 8.4 µM; hit rate 50% among 350; AID 941;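 active means mean inhibition across three repeat runs above about 25% carried over from the earlier screen, limit read from the data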;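 further: plate controls were DMSO only for no effect and clavulanic acid blocking BLA at full dose for full effect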
BLA inhibitor ct = inhibits beta-lactamase activity, counter-screen to TLR4-MyD88 binding inhibitors. shares compounds with TLR4-MyD88 BLA. HeLa BLA reporter, CCF4 FRET ratio. inhibition, % at 8.4 µM. hit rate 63% among 350;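 active means mean inhibition over three repeats above about 26% taken from the earlier screen, limit read from the data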;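 further: HeLa cells stably expressing beta-lactamase reporter as counterscreen for TLR4-MyD88 inhibitors; 0% = DMSO and 100% = clavulanic acid full inhibition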
The depositor's hits bear a star; i = inactive; ? = inconclusive; . = not tested or not shown; + = active, no number.

SMILES | TLR9-MyD88 inh | NOD2-RIPK2 inh | TLR4-MyD88 BLA | Myeloid diff MLP | TLR4-MyD88 conf | BLA inhibitor ct
CC(C)(C)c1cc(NC(=O)c2cccnc2)no1 | 0 | -10 | 27* | i | 7 | 0
COc1cc2[nH]c(=O)c(C(=O)NCc3ccc(C)cc3)c(O)c2cc1OC | 2 | -23 | . | i | . | .
O=C(CSc1nnc(CNC(=O)c2c(F)cccc2Cl)o1)c1ccccc1 | 3 | 5 | 27* | i | 0 | 7
CN1CCN(Cn2cc(/C=C/C(=O)c3ccccc3)c3ccccc32)CC1 | 23* | 33* | 28* | i | 16 | 34*
COc1ccc(/C=C/c2onc(C)c2S(=O)(=O)N2CCC(C(=O)N3CCCCCC3)CC2)cc1 | 8 | 0 | . | i | . | .
COc1ccc(C(=O)Oc2c(CN3CCOCC3)cc(Cl)c3cccnc23)cc1 | -12 | -14 | -18 | . | . | .
COc1cc(Cn2c3ccc(NC(=O)CCc4ccc(O)cc4)cc3c(=O)n2C)ccc1F | . | -2 | . | i | . | .
O=c1c2ccccc2nc(/C=C/c2c[nH]c3ccccc23)n1CCO | -5 | 4 | 26* | i | -4 | 6
CCN(C)C1CN(Cc2cn(Cc3cccc(C(F)(F)F)c3)nn2)S(=O)(=O)C1 (stereo not given) | . | -12 | . | i | . | .
O=C(CCCn1c(=O)[nH]c2ccsc2c1=O)N1CCN(Cc2ccc3c(c2)OCO3)CC1 | -3 | 1 | 26* | i | -1 | 7
Cc1sc2nc(CN3CCC(C)CC3)nc(Cl)c2c1C | . | . | 28* | . | 32* | 11
CCSc1ncc(/C=N/Nc2ccc([N+](=O)[O-])cc2)n1C | 8 | 14 | 44* | i | 33* | 55*
COc1ccc(C2C=C(c3ccccc3)Nc3nc(CCCO)nn32)cc1 (stereo not given) | . | . | 26* | . | 26* | 38*
O=C(NCc1ccccc1)C(C1CC1)n1c(-c2cccs2)nc2ccccc21 (stereo not given) | . | -3 | . | i | . | .
COc1ccc(C2C=C(c3cccs3)Nc3nc(CCCO)nn32)cc1 (stereo not given) | . | . | 32* | . | 33* | 56*
CCCOc1nnnn1-c1ccccc1 | -11 | -10 | -3 | i | . | .
CC(C)NC(=O)c1ccc(COc2cccc3ccccc23)o1 | 6 | -11 | . | i | . | .
CCOC(=O)C1CCN(Cc2ccc3ccccc3c2)CC1 | 3 | -1 | . | i | . | .
Cc1ccccc1C(NC(=O)C1CCN(Cc2ccc(Oc3ccccc3)cc2)CC1)c1ccsc1 (stereo not given) | . | 10 | . | i | . | .
Cc1ccccc1NC(=O)CSc1nc(Nc2ccccc2)nc(N2CCOCC2)n1 | -1 | -6 | 4 | i | . | .
CCN1CCN(c2cc(C)c3cc(NC(=S)N4CCN(c5ccccc5)CC4)ccc3n2)CC1 | 12 | 9 | 26* | ? | 25* | 37*
Cc1ccc(S(=O)(=O)N2C[C@H]3C(=O)C[C@@H](c4ccccc4)N(S(C)(=O)=O)[C@H]3C[C@H]2c2ccccc2)cc1 | . | 0 | . | i | . | .
COC(=O)c1ccc(-c2sc3nc(N4CCOCC4)c4c(c3c2N)CCCC4)o1 | . | . | 27* | . | 24 | 52*
COc1cccc(CNC(=O)c2cc3c(c(-c4cccc(-c5cccc(C#N)c5)c4)n2)[C@H](CCO)N(S(=O)C(C)(C)C)C3)c1 (stereo not given in full) | . | -6 | . | i | . | .
Cc1ccc(S(=O)(=O)N2CCOCC2)cc1C(=O)N1C(=O)c2cccc(N)c2C1=O | -1 | 10 | -8 | i | . | .
SMILES | TLR9-MyD88 inh | NOD2-RIPK2 inh | TLR4-MyD88 BLA | Myeloid diff MLP | TLR4-MyD88 conf | BLA inhibitor ct
O=C(N/N=C/c1cc(Cl)ccc1O)C(=O)Nc1ccccc1OC(F)(F)C(F)F | 7 | 8 | 27* | ? | 7 | 20
OC[C@@H]1CN(Cc2cccnc2)C[C@H](n2cnc3c(N4CCN(c5ccccc5)CC4)ncnc32)O1 | . | -3 | . | i | . | .
Clc1ccc(CSc2nnc(CN3CCOCC3)n2-c2ccccc2)cc1Cl | 5 | -5 | 26* | i | -6 | -1
O=C(CSC1=NC2(CCCCCC2)N=C1c1ccccc1)Nc1ccc2c(c1)OCCO2 | -8 | 0 | -3 | i | . | .
Cc1cccc(N2C(=O)/C(=C\c3ccc(C(=O)O)cc3)c3ccccc3C2=O)c1 | 19 | 4 | 45* | i | 32* | 35*
COc1cccc(/C=C/C(=O)c2c(O)cc(C)oc2=O)c1O | -6 | 2 | 26* | i | -2 | 0
CCN(CC)c1ccc(/C=C/c2nc3ccccc3s2)cc1 | . | . | 56* | . | 48* | 76*
Cc1c(NC(=O)C(C)OC(=O)c2cccs2)c(=O)n(-c2ccccc2)n1C (stereo not given) | -6 | -5 | -14 | i | . | .
CN1/C(=C\C=Nc2ccc3ccccc3c2)C(C)(C)c2ccccc21 | 16 | 12 | 12 | i | . | .
CC(C)NC(=O)C1(C)CCN1Cc1ccc(Cl)cc1 (stereo not given) | . | 3 | . | i | . | .
O=C(Nc1ccccc1Br)C1CCCN1S(=O)(=O)c1cccc2nsnc12 (stereo not given) | 8 | -7 | . | i | . | .
CC(=O)c1c(C)n([O-])c2cc(F)c(F)cc2[n+]1=O | 5 | 10 | 28* | + | 26* | 12
COc1ccc(NC(=O)c2ccco2)cc1NC(=O)c1c(OC)cccc1OC | -5 | -4 | . | i | . | .
COc1ccc(OC)c(-n2c(-c3cccc(O)c3)n[nH]c2=S)c1 | -1 | -6 | 30* | i | -2 | 0
COC(=O)c1ccccc1NC(=O)/C=N/O | 8 | 5 | -4 | i | . | .
COc1ccc(N/C=C2\CCOC2=O)cc1 | 0 | -10 | 26* | i | 12 | -1
CCNC(=O)CC1C(=O)N(c2cccc(OC)c2)C(=O)N1CCOC (stereo not given) | -10 | 2 | 25* | i | 0 | 1
CCOC(=O)C1(CCCc2ccccc2)CCN(C(=O)c2n[nH]c(CC)c2C)CC1 | 3 | 2 | . | i | . | .
COc1ccc(/C=C2\CC/C(=C\c3ccc(OC)cc3OC)C2=O)c(OC)c1 | 11 | -5 | 32* | i | 19 | 47*
O=C1COc2ccc(C(=O)COC(=O)c3cnc(Cl)c(Cl)c3)cc2N1 | 0 | -9 | 28* | i | 27* | -3
COC(=O)c1ccc(-c2nc3cc(Cl)c(N)cc3s2)cc1 | 11 | 9 | 38* | i | 44* | 59*
